A selection: hits, their analogues and other compounds. The true share with any hit is near 2.3%.
m5-HT2A agonist = mouse Htr2a agonists via beta-arrestin recruitment, primary screen, cell-based, luminescence; 5-hydroxytryptamine receptor 2A (Mus musculus), P35363; CHO-K1 mHTR2A beta-arrestin complementation; percent of 30 µM serotonin response; activation, % at 7.6 µM; 360,000 tested, 0.66% active;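 active = activation above a run cutoff, the mean activation of all tested compounds plus 3 SD, cut at about 14% in these data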;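 also: 0% = plate median of compound wells and 100% = 30 µM serotonin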
B2AR ag = beta2AR agonists driving receptor internalization, primary screen, cell-based, FAP fluorogen, flow cytometry; Beta-2 adrenergic receptor (Homo sapiens), P07550; Am2.2-beta2AR cells; response, % (concentration not given with the values); 340,000 tested, 0.43% active; AID 504454, 2011;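 active = response above a set limit, near 3 SD of response in nonfluorescent compounds, cut at about 42% in these data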
Target sequence (P07550 whole entry, looked up): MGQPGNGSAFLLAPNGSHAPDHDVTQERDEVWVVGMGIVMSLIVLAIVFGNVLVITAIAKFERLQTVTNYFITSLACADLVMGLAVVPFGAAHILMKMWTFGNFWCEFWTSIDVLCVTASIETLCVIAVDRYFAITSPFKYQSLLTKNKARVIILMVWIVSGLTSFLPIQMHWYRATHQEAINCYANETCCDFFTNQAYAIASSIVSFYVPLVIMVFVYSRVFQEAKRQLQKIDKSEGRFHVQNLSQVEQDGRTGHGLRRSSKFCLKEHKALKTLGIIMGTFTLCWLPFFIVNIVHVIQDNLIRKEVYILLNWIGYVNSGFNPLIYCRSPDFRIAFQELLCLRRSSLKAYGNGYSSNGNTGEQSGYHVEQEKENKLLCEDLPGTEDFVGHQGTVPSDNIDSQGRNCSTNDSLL
Exocytosis inh = LAMP-1 surface exposure blockers, TALL-104 cells – cell-based, flow cytometry, MLPCN library, primary screen; TALL-104 LAMP-1 surface exposure; cells stimulated with thapsigargin and PMA; inhibition, % at 10 µM; 360,000 tested, 0.66% active; AID 651702, 2012;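 active = inhibition above about 55%, limit read from the data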
NTR1 agonist = agonists of human NTR1, primary screen, imaging, U2OS cells, beta-arrestin-GFP, high content; 330,000 tested, 0.17% active; activation, % at 20 µM; NTR1-U2OS beta-arrestin-GFP spot imaging, agonist mode; Neurotensin receptor type 1 (Homo sapiens), P30989;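 active = activation at or above 40% of the spot to cytoplasm intensity ratio, with at least 20 cells analyzed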;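 also: 0% = DMSO without peptide and 100% = 100 nM NTR1 peptide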
ABHD5-PLIN5 inh = ABHD5-PLIN5 interaction inhibitors, primary screen, cell lysate, split luciferase complementation, luminescence; Perilipin-5 (Homo sapiens) + 1-acylglycerol-3-phosphate O-acyltransferase ABHD5 (Homo …; Split G. princeps luciferase complementation, 4 h; 360,000 tested, 0.78% active; inhibition, % at 4 µM;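 active = inhibition above the mean inhibition across every tested compound plus 3 SD, cut at about 22% in these data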;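 also: 0% = DMSO only wells and the 100% control is not disclosed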
MOR ag counter = OPRM1 agonists via beta-arrestin recruitment, confirmation, counter-screen for mouse HTR2A agonist project, cell-based, luminescence, single concentration. shares compounds with m5-HT2A agonist. activation, % at 9.3 µM. 2,300 tested, 5.3% active. U2OS OPRM1 beta-arrestin PathHunter; DMSO 0%, DAMGO 9.3 µM 100%. AID 624380, 2012;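 active = mean activation above the mean of DMSO-only wells plus 3 SD, cut at about 0.5% in these data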
HTR2A ag conf = mouse HTR2A agonists, beta-arrestin recruitment, confirmation, cell-based, luminescence, CHO-K1 PathHunter, triplicate; shares compounds with m5-HT2A agonist; DMSO 0%, 30 µM serotonin 100%; activation, % at 7.6 µM; 2,300 tested, 19% active;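 active = mean activation across triplicates above the hit threshold derived in the original primary screen, cut at about 15% in these data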
* marks the source's active call; other numbers are inactive results; · = no result given.

SMILES | m5-HT2A agonist | B2AR ag | Exocytosis inh | NTR1 agonist | ABHD5-PLIN5 inh | MOR ag counter | HTR2A ag conf
COC(=O)c1ccccc1NC(=O)N1CCN(S(=O)(=O)c2ccc(Cl)cc2)CC1 | 17* | -10 | 9 | 4 | -2 | -1 | -3
COc1ccc([C@H]2CC(=O)C=C(c3cccc(CO)c3)C2)cc1 | 15* | -7 | -3 | 0 | -6 | -1 | -4
OC(COCc1cccs1)CN1CCN(c2ccccn2)CC1 (configuration not stated) | 20* | 1 | 3 | 0 | -4 | -1 | 80*
COc1ccc(-c2cnc3c(NC=O)cc(-c4ccc(C(=O)N5CCOCC5)cc4)cn23)cc1OC | 17* | · | -8 | · | -3 | -1 | 2
COc1ccc(C(CCN2CCOCC2)c2c(O)cc(OC)cc2OC)cc1 (configuration not stated) | -4 | -1 | -1 | -5 | 3 | · | ·
CC(C)(C)c1csc(NC(=O)c2c(F)c(F)c(F)c(F)c2F)n1 | 17* | -7 | 9 | 9 | 5 | 0 | 15*
COc1cccc(C2=Cc3ccc(F)cc3C(CC(C)=O)N2c2ccc(C#CC3(O)CCCCC3)cc2)c1 (configuration not stated) | -4 | · | 14 | · | -10 | · | ·
CCC1(C)CC(CC(=O)O)(c2ccccc2OC)CCO1 (configuration not stated) | 15* | 2 | -3 | -2 | -2 | 0 | 1
CCCCCC(=O)N1C[C@H](n2cc(-c3ccc(F)cc3)nn2)[C@@H](O)C[C@@H]1c1ccc(C)cc1 | 23* | · | 2 | · | -6 | 0 | 0
Cc1cc(C)cc(-n2c(C)cc(/C=C3\C(=N)N4N=C(CC(C)C)SC4=NC3=O)c2C)c1 | 18* | 3 | 3 | 3 | -1 | 0 | -2
COc1ccc(S(=O)(=O)N(CC(=O)NCc2cccnc2)c2ccc(C)cc2)cc1OC | 4 | 7 | -3 | 0 | 8 | · | ·
Cc1[nH]c2ccccc2c1NC(=O)CN1CCN(C(=O)c2ccco2)CC1 | 22* | -6 | -7 | 0 | 0 | -1 | 81*
COc1ccc(C2C(C(=O)Nc3ccc4c(c3)OCCO4)c3ccccc3C(=O)N2C)cc1 (configuration not stated) | 3 | 7 | 2 | -1 | 4 | · | ·
COc1cc(CCCN2C(N)=NC[C@@H]2Cc2ccccc2)cc(OC)c1OC | 16* | 3 | -5 | -2 | 4 | -1 | -6
Cc1cc(O)cc(C)c1NS(=O)(=O)c1ccc2ccccc2c1 | -7 | 7 | -5 | 3 | 7 | · | ·
CCCCCSc1nncc(=O)[nH]1 | 3 | 15 | 0 | 3 | 9 | · | ·
Cc1cc(C)c(C2=NOC3C4CCC(C4)C23)c(C)c1 (configuration not stated) | 5 | 0 | 4 | 2 | -14 | · | ·
CCc1ccc(S(=O)(=O)/N=C2\C=C(Nc3ccc(C(=O)O)cc3)C(=O)c3ccccc32)cc1 | -2 | 4 | -7 | 3 | -5 | · | ·
COc1ccc(Nc2nnc(-c3ccc(C)cc3)c3ccccc23)cc1C(=O)N1CCCCC1 | 1 | 21 | -8 | 12 | 0 | · | ·
C=CCn1c(Br)nc2c1c(=O)[nH]c(=O)n2C | 19* | -13 | -5 | -2 | 5 | -1 | -4
CCOC(=O)C1(Cc2cccc(Cl)c2)CCCN(C(=O)c2cc(C)on2)C1 (configuration not stated) | 5 | 0 | 1 | 0 | -8 | · | ·
